# Laboratory results as given in the supplement of paper PMC3334620.
# In all, about 33,000 sequences were measured (“E-score (-0.5 to 0.5)”: median about -0.016, highest 2% from about 0.31 on). The sample as a whole holds a higher share of the highest values than the screen did.
# Target: Cst6 (UniProt P40535)
# Assay: PBM E-score (8-mer binding enrichment) (E-score (-0.5 to 0.5)); higher = stronger / more preferred TF binding
# Settings: protein concentration: 200 nM; construct: GST-DNA-binding domain
# Protocol: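 Universal 'all 10-mer' protein binding microarrays (Agilent AMADID 015681) probed with GST-tagged S. cerevisiae TFs (full-length or DBD) made by in vitro transcription/translation (PURExpress), about 100-200 nM. Bound TF was detected with fluorescent anti-GST. Each ungapped 8-mer (which stands for itself and its reverse complement) is scored by the PBM enrichment score (E-score), a modified Wilcoxon-Mann-Whitney statistic from -0.5 to +0.5, computed with the Universal PBM Analysis Suite. Scale: above 0.35 generally sequence-specific binding.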
# UniProt P40535, sequence (P40535 whole entry): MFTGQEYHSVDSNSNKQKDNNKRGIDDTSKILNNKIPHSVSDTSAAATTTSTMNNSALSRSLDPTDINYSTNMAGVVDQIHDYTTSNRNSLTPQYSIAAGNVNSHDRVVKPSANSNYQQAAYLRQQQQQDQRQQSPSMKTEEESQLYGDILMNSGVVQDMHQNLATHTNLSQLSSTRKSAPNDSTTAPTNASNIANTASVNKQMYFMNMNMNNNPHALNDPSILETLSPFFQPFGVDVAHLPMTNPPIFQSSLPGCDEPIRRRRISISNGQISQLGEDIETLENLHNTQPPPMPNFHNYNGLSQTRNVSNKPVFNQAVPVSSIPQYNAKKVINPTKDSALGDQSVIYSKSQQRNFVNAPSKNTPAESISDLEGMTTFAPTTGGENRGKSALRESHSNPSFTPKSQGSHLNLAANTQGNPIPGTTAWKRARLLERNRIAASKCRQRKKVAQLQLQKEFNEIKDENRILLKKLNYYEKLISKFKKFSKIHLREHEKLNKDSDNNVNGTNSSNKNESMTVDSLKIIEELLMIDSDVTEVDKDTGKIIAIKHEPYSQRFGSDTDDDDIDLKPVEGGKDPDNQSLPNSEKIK
row,Sequence,PBM E-score
1,GGCAGGAA,-0.21
2,GGTAATAC,0.111
3,CGATTACG,0.349
4,AGATTACT,0.144
5,ACCTTGTA,0.0757
6,CAAGGCTC,-0.227
7,ACGCCGCG,0.302
8,CAGCCCAC,-0.191
9,ACTCTTGA,-0.103
10,TTAAATAA,0.18
11,AGGTGACG,0.452
12,CGGTCATA,0.298
13,CGTGTGAG,0.0162
14,CAATAAGA,0.181
15,GAGGAGGA,-0.288
16,TGTCAACA,0.184
17,CATGACGG,0.38
18,AAGTTAAT,0.213
19,ATGCCTCA,0.11
20,CGAAATCA,0.269
21,AGCCCCAA,-0.281
22,ATGACTCC,0.0246
23,ATATGATC,0.234
24,ACAATTAC,0.249
25,GTTACGCA,0.266

row,Sequence,PBM E-score
1,AGGTATTC,0.0784
2,AGGGCGCA,-0.0682
3,CTTTAATA,0.201
4,AATAAATA,0.39
5,CTTACGTC,0.421
6,AACTGCCT,0.129
7,CTGGAGCA,-0.0734
8,GCGGAAAA,0.17
9,CTGATGTA,0.326
10,ATTATTAC,0.339
11,GAACGTCA,0.442
12,AGTAATTA,0.175
13,CGGCGTCA,0.34
14,AAATTAAT,0.248
15,CAAACCTC,-0.272
16,CTTTAGAA,0.0739
17,AGGTCTAC,-0.216
18,GGACCTAA,-0.105
19,AGCGGCAT,0.273
20,ACCCTGCT,-0.34
21,CATACGTC,0.405
22,AATGACGT,0.495
23,GTCAAGCA,-0.29
24,ATGTCATG,0.425
25,AATTCGTC,0.316

row,Sequence,PBM E-score
1,CCGTAACC,-0.0836
2,CAGCCAAA,0.0814
3,AGTCATAA,0.217
4,CCCGCTCA,-0.0513
5,GAGTGACA,0.287
6,CGTCACTC,0.445
7,ATTTCATG,0.00873
8,GAATGTGC,0.07
9,ACAAGGCG,0.223
10,CATCATTC,0.223
11,CATGACCA,0.0978
12,AGTCATCC,-0.0119
13,GCATCAGA,0.159
14,ATTTTAAA,0.308
15,CTGCGGCA,0.182
16,AGTATGAG,0.0817
17,CCTCATCA,0.161
18,GATGGCCC,-0.106
19,ATCGACGA,0.00463
20,CGTAATGA,0.402
21,AAGGTAGC,-0.198
22,GCGCGTCA,0.381
23,ATTGAGCC,0.197
24,AGCGGTCC,-0.134
25,GGTCAATA,0.0678

row,Sequence,PBM E-score
1,GGGCCGTA,0.116
2,AACAATAT,0.37
3,TAGCAGAA,0.107
4,CATGCAAA,0.142
5,ACGCCGAA,0.0504
6,AGGGCAGA,-0.248
7,GCATTACA,0.187
8,GTACATAA,0.085
9,ATGCCACG,0.00475
10,CGGTCGTA,-0.304
11,GGCGTACC,-0.19
12,ACGCTGCT,-0.22
13,ACGGCACA,0.327
14,AGACATCA,0.0931
15,CGGCACGC,0.0275
16,AGTCTTCA,-0.0551
17,AAATAATA,0.287
18,AACCCACC,0.0456
19,ACGACGCA,0.145
20,AATCATTA,0.28
21,TAATATAA,0.358
22,AAGAACAA,0.327
23,AAGGATGA,0.0593
24,AACTGCCG,0.114
25,CTGCGCTC,-0.292

row,Sequence,PBM E-score
1,CTTTAAGC,0.0326
2,AAGTAACG,0.0219
3,ATCGTCTC,-0.0844
4,ACCGTCAG,-0.0719
5,GTAATAAC,0.197
6,CATGACTC,0.0297
7,TACGTCCA,0.0953
8,CGGAAGCA,0.151
9,AACGTAGC,0.0195
10,CGGGCGTC,-0.0942
11,AGCTGCTG,-0.0369
12,AAGGCGCT,0.118
13,ATTATGAG,0.22
14,AGACGCAT,-0.0757
15,CGTAATGC,0.365
16,CTTGAAAA,0.216
17,GACGCATA,0.315
18,GCTGGCAA,-0.106
19,CGCCGTGA,0.221
20,ATCATCAG,0.259
21,GGGCCGCA,-0.0641
22,GACGTCGA,0.292
23,GTACGTTA,0.124
24,TAAGATAA,0.159
25,ACGTCGAA,0.112

row,Sequence,PBM E-score
1,ACCATCGA,-0.0265
2,ATATAACG,0.267
3,AGCCGCAT,0.338
4,AATCATCT,0.114
5,ACCGTCGG,-0.194
6,TAACGTCA,0.489
7,ATCGGAGA,-0.197
8,AGACGCCA,-0.108
9,AAATGACA,0.298
10,GTTCGTCA,0.269
11,CACGTCTA,-0.0114
12,CTGTCATC,0.186
13,TCGCGACA,-0.202
14,CTTCGTCA,0.336
15,ATCGTCGC,-0.0136
16,ATTCCGCG,0.129
17,GGACGGGA,-0.285
18,AACGGCGC,0.251
19,ATTGGCGC,0.0493
20,AAAAATAG,0.118
21,AGGCAAAT,0.164
22,AGGTTCCA,-0.124
23,GTGACGAA,0.454
24,TAGTGACA,0.338
25,GCGCAGCC,-0.38

row,Sequence,PBM E-score
1,AGGTAAGG,-0.132
2,CTCATTTA,0.141
3,CTCATTAC,0.25
4,ATTTGTTC,0.332
5,CCTCAGAA,-0.0484
6,GATCATCA,0.163
7,GCATGACA,0.288
8,CAACATCA,0.305
9,ACATCGGC,-0.0191
10,GATGTCAC,0.448
11,GTAATAGA,0.0316
12,TGATATCA,0.426
13,ATGGCCCA,-0.0308
14,AAGTCAGT,0.0407
15,CGCCCCAA,0.0361
16,GCTCGTCA,0.238
17,AATCATAG,0.189
18,AATGTCAG,-0.00168
19,GACGTTAC,0.315
20,ATGCCGAA,0.0887
21,CTCATACA,0.116
22,ACCAGGTC,-0.218
23,CAGCGCCC,-0.0102
24,GTAATCAA,0.313
25,ACGACGAA,0.0916
